In PubChem BioAssay:

What follows are molecules tested against Tumor necrosis factor receptor superfamily member 10B (Homo sapiens) (UniProt O14763) (assay: viability loss of caspase-8 NB7 cells with TRAIL – with/without TRAIL, luminescence panel, confirmation (AID 651596)). Details: NB7 neuroblastoma + caspase-8, TRAIL sensitization, NB7 Caspase-8, with TRAIL, mean of runs, at 10 µM, stronger effect = higher value.
Sequence of Tumor necrosis factor receptor superfamily member 10B (Homo sapiens) (O14763 whole entry, looked up): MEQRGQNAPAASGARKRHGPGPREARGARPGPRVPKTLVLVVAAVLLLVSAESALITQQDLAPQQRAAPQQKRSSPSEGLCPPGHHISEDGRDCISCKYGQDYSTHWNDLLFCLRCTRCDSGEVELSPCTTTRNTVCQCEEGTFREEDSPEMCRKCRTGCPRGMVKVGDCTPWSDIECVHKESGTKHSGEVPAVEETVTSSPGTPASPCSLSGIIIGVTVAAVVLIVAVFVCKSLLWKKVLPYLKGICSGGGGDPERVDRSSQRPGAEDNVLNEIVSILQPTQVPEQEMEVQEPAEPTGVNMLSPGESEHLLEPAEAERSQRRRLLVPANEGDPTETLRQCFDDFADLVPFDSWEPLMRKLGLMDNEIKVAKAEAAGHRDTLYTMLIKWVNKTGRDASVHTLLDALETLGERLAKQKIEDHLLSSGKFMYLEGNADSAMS
`CCc1nnc(NC(=O)c2nc(S(=O)(=O)Cc3ccccc3)ncc2Cl)s1` was tested, and the activity was 95.4%. Molecule `COc1ccc2cc3cc(C(=O)NC4CC4)sc3nc2c1` has an activity of 80%. For `CC(C)c1ccc(NC(=O)Nc2nc(C(N)C3CCCCC3)cs2)cc1` (stereo not given), the activity was 92.2%. `Cc1ccc2nc(-c3ccncc3)cc(C(=O)Nc3ccncc3)c2c1` gave an activity of 19.9%. Molecule `CC(C)(C)OC(=O)NCCCC[C@H](NC(=O)c1nc[nH]c1C(=O)NC(c1ccccc1)c1ccccc1)C(=O)OC(C)(C)C` has an activity of 67%. `O=C(Nc1cccc(O)c1)c1noc2c1CCc1ccccc1-2` gave an activity of 76.6%. Molecule `CCCCOc1ccc(-c2nc(=S)[nH][nH]2)cc1` has an activity of 67.1%. `Cc1cc(C(=O)COC(=O)c2n[nH]c3ccccc23)c(C)n1CC1CCCO1` (stereo not given) gave an activity of 77.5%. `CSc1ccc(NC(=O)Nc2cc(C)ccn2)cc1` was tested, and the activity was 52.8%. With `CCCCCN=Cc1c(C)[nH]n(-c2nc3ccccc3s2)c1=O` the activity was 95.5%. With `O=C(CSc1nnc(-c2ccccc2Cl)o1)Nc1ccccn1` the activity was 68.8%. `Cc1cccc(N2CCN(C(=S)Nc3ccc4nc(N5CCN(C)CC5)cc(C)c4c3)CC2)c1C` showed an activity of 98%. `O=C(/C=C/c1ccc(F)cc1)NC(=S)Nc1ccccc1C(=O)NC1CCCCC1` was tested, and the activity was -1.65%. For `Oc1ccc(-c2cnc(-c3ccc(O)cc3)nc2)cc1`, the activity was 88.2%. Molecule `Cc1ccc(O)c(-c2cc(-c3ccc(F)cc3)no2)c1` has an activity of 71.2%. `COc1ccc(-c2cc(C(=O)OCC(=O)N3CCOCC3)c3ccccc3n2)cc1` showed an activity of 36.6%. Molecule `Clc1ccc(CSc2nc3ccncc3[nH]2)cc1` has an activity of 96.8%. In the case of `COc1ccc(NC(=O)c2ccc(C)cc2)cc1`, the activity was 66.1%. For `CC(C)(C)c1ccc2c(c1)OC(C(=O)N/N=C\c1ccc[nH]1)CO2` (stereo not given), the activity was 26.6%. In the case of `CNC[C@@H](Cc1ccccc1)NC[C@@H](CC1CCCCC1)NCCCc1ccccc1`, the activity was 99.3%. `C=C(C)c1nc(Oc2ccccc2)nc(Oc2ccccc2)n1` gave an activity of 77%. With `COC(=O)CSc1nnc(NC(=O)/C=C\c2ccc3c(c2)OCO3)s1` the activity was 49.5%. Molecule `O=C(CCl)N=c1sccn1Cc1ccc(Cl)cc1Cl` has an activity of 99.3%. For `Cc1ccc2sc(NC(=O)CSc3nc(C)cc(C)c3C#N)nc2c1`, the activity was 71.5%. For `Clc1ccc(-c2nc(-c3cnccn3)no2)cc1`, the activity was 45.6%. `Cc1ccc2nc(N(CCCN(C)C)C(=O)c3ccc(S(=O)(=O)N4CCc5ccccc5C4)cc3)sc2c1` was tested, and the activity was 55.4%. `O=C(c1ccc(CSc2nc3ccncc3[nH]2)cc1)N1CCCCCC1` gave an activity of 85.7%. In the case of `COc1ccc2nc(Nc3ccccc3)sc2c1`, the activity was 49.2%. Work on `COc1ccc2[nH]c(-c3ccc(C)cc3)cc(=O)c2c1` yielded an activity of 87.4%. With `CCOC(=O)c1sc(NC(=O)c2ccccc2OC)nc1C` the activity was 26.1%. With `CCCC(=O)N1CCN(c2ccc(NC(=O)c3cc4ccccc4o3)cc2Cl)CC1` the activity was 83%. Work on `C/C(=N\NC(=O)c1ccc(Cl)cc1)c1ccccn1` yielded an activity of 32.2%. Work on `COc1ccc(C(=O)Nc2ccc3ccccc3c2)cc1` yielded an activity of 76.8%. `C=CCn1c(C)cc(C(=O)CN2C(=O)c3ccccc3C2=O)c1C` showed an activity of 60.2%. Work on `CCN(CC)C(=O)c1nn(-c2ccccc2)c2c1C1CCC2(C)C1(C)C` (stereo not given) yielded an activity of 15.1%. `CCc1nn2cc(-c3ccccc3)nc2s1` showed an activity of 79.7%. Molecule `O=c1c2c(nc3cc(-c4ccc(F)cc4)[nH]n13)CCCC2` has an activity of 71.5%. `COC(=O)[C@@H]1Cc2c([nH]c3ccccc23)C(C)(C)N1C(=O)CCl` showed an activity of 99%. Molecule `Cc1ccsc1C(=O)Nc1ccc2c(c1)OCCO2` has an activity of 53.2%. In the case of `COc1ccc(C(=O)N/N=C/c2cccnc2)cc1`, the activity was 34.2%.
